Assay [1] has as its target Peptidyl-prolyl cis-trans isomerase NIMA-interacting 1 (Homo sapiens) (UniProt Q13526). Nature of the assay: qHTS Validation Assay to Find Inhibitors of Pin1 (AID 504536; active = well fitted inhibition curve with a large enough effect in the polarisation, with a control signal flat, not every such curve was filed as active; the % refers to the polarisation). The method in brief: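 Fluorescence polarization competition: compounds (titration) displace HiFluor-488-labeled Pin1-1b peptide from Pin1 (0.3 uM final) in pH 7.5 HEPES buffer with DTT, 10 min at room temperature; %Activity normalized to no-enzyme wells, curves fitted.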

Assay [2] has as its target Phosphoglycerate kinase, glycosomal (Trypanosoma brucei brucei) (UniProt P07378). The assay can be described thus: qHTS Validation Assay to Find Inhibitors of Phosphoglycerate Kinase (AID 504547). The method in brief:
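Compounds are pinned into the substrate/PGK mixture, and GAPDH (100nM final) is added to start the reaction by producing 1,3-BPG. After 60 minutes at room temperature, Kinase-Glo Plus is added and luminescence is measured 10 minutes later.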

Assay [3] deals with phosphoglycerate mutase (Leishmania major) (UniProt Q4Q090). Nature of the assay: qHTS Validation Assay to Find Inhibitors of Phosphoglycerate Mutase (AID 504548).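 Also: end-point luminescence from Kinase-GloPlus after the PGAM reaction; series mostly up to about 58 µM.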 Particulars: Potency: inhibition qHTS. In a few lines:
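L. major PGAM (1.25nM final) was added to substrate buffer and pinned compound, incubated 45 minutes at room temperature, then Kinase-GloPlus added; luminescence read after 10 minutes. Buffer: 100 mM TEA pH 7.6, 5 mM MgCl2, 0.01% Tween-20.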

Assay [4] in a line: Inducers of the Endoplasmic Reticulum Stress Response (ERSR) in human glioma: Validation (AID 504836). In a few lines: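 Stably transfected U87-MG glioma cells carrying a GRP78-based luciferase sensor; 16 h compound incubation. Luminescence end-point read 10 min after Bright-Glo addition at room temperature.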
The target in assay [5] is Ubiquitin carboxyl-terminal hydrolase 1 (Homo sapiens) (UniProt O94782). Nature of the assay: Inhibitors of USP1/UAF1: Pilot qHTS (AID 504865). Also: nearly all actives have a fitted effect of over 35% in size. Also: potency is read from the fitted curve at half-maximal effect. The method in brief: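 USP1/UAF1 complex at 1 nM preincubated 15 min at room temperature with compound, then Ub-Rho substrate added at 150 nM final. Fluorescence (480/540 nm) read kinetically in 50 mM HEPES pH 7.8, 0.5 mM EDTA, 1 mM TCEP, 0.1 mg/ml BSA, 0.01% Tween-20.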

The nature of assay [6]: qHTS for Inhibitors of ATXN expression: Validation of Cytotoxic Assay (AID 588349). Also: potency is read from the fitted curve at half-maximal effect. In a few lines: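 Cytotoxicity counter-screen: ATP-based luminescent viability (CellTiter Glo) after 72 hr exposure of HEK293 cells to a compound titration at 37 degrees C.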
Assay [7] can be described thus: qHTS for Inhibitors of ATXN expression: Validation (AID 588378). Also: nearly all actives have a fitted effect of over 75% in size. Also: potency is read from the fitted curve at half-maximal effect. The method in brief: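 HEK293 cells carrying ATXN2-firefly luciferase reporter, treated with compound 24 h at 37 °C. Viability read first by CellTiter-Fluor (405/525 nm), then reporter expression by Bright-Glo luminescence; controls were a known ATXN2 expression inhibitor and a luciferase inhibitor.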

Assay [8] has as its target Galactokinase (Homo sapiens) (UniProt P51570). The assay can be described thus: qHTS Validation Assay for Inhibitors of Human Galactokinase (GALK) (AID 493189). In a few lines:
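GALK (5 nM) with 35 uM ATP and 100 uM galactose in HEPES pH 8.0 with MgCl2, NaCl, DTT and BSA. Reaction ran 1 h at room temperature. Residual ATP read by Kinase-Glo Plus luminescence.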

Assay [9] concerns the target DNA dC->dU-editing enzyme APOBEC-3G (Homo sapiens) (UniProt Q9HC16). Nature of the assay: qHTS for inhibitors of Vif-A3G interactions: Validation (AID 588379). In a few lines: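 Yellow fluorescence (Ex 488, Em 500-530) of Vif-coexpressing HeLa A3G-eYFP cells, scanned by Acumen cytometer, reports blocked A3G degradation. Cells plated at 700/well overnight at 37 deg C before compound addition, then a further overnight compound incubation at 37 deg C.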

Assay [10] can be described thus: Validation screen for small molecules that induce DNA re-replication in SW480 colon adenocarcinoma cells (AID 504364). In a few lines:
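Image-based DNA content read-out: Hoechst stain 40 min, total nuclear fluorescence intensity (ex 405 nm, em 500-530 nm) after 48 h compound exposure of 250 SW480 cells/well at 37 C, 5% CO2, versus DMSO vehicle.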

“And” between values parts separate entries of the source, which are not always exact repeats. Equal entries are not always repeated. Inconclusive results are not listed. The source made the active and inactive calls. Unless noted, calls follow the shape of the dose curve; as a rule, active = well fitted curve in the direction sought with a large enough effect; inconclusive = small, poorly fitted or top-dose-only effect, or another doubt; inactive = no such curve, though single readings can be large; an effect the other way counts as inactive or inconclusive.

phosphoglycerate mutase (Leishmania major), sequence (Q4Q090 1-553): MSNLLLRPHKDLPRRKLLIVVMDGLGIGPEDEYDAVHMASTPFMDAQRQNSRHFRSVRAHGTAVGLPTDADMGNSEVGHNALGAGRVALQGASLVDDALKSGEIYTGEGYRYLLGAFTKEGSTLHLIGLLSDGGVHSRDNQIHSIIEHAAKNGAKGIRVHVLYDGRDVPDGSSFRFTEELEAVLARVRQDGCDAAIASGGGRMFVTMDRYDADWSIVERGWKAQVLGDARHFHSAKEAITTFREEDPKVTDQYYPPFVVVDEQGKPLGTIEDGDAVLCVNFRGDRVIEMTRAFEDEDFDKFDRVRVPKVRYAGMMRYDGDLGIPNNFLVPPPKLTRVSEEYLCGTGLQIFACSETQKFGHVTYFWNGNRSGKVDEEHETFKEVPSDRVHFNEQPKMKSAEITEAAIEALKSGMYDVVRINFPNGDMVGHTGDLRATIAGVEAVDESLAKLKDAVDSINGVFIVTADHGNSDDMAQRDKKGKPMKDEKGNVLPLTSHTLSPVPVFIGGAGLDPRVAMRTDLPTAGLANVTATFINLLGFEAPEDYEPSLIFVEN
Galactokinase (Homo sapiens), sequence (P51570 whole entry, looked up): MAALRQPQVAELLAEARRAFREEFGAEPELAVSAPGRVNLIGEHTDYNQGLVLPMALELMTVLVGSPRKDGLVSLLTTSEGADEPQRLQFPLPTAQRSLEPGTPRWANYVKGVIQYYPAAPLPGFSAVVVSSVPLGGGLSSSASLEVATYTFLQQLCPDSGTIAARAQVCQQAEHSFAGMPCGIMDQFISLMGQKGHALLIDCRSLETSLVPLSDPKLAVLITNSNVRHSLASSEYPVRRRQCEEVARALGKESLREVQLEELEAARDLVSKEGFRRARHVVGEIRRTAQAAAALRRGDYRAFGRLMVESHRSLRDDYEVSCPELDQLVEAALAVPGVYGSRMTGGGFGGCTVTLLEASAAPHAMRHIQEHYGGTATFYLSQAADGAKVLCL
Peptidyl-prolyl cis-trans isomerase NIMA-interacting 1 (Homo sapiens), sequence (Q13526 whole entry, looked up): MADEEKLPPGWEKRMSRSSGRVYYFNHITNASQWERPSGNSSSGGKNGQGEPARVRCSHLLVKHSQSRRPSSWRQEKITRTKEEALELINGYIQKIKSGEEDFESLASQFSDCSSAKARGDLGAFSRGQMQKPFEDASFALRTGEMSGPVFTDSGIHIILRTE
Phosphoglycerate kinase, glycosomal (Trypanosoma brucei brucei), sequence (P07378 whole entry, looked up): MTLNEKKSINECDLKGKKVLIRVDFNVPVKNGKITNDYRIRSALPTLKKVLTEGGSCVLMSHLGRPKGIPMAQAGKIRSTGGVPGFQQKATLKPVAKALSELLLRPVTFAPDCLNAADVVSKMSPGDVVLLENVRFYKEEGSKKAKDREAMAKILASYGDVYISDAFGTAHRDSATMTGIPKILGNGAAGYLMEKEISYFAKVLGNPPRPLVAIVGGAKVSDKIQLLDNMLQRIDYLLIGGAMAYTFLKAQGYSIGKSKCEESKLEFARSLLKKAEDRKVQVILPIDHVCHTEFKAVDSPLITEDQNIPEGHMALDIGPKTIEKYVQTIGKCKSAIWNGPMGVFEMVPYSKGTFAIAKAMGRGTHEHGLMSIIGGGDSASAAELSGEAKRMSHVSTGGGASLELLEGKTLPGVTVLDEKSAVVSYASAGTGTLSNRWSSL
Ubiquitin carboxyl-terminal hydrolase 1 (Homo sapiens), sequence (O94782 whole entry, looked up): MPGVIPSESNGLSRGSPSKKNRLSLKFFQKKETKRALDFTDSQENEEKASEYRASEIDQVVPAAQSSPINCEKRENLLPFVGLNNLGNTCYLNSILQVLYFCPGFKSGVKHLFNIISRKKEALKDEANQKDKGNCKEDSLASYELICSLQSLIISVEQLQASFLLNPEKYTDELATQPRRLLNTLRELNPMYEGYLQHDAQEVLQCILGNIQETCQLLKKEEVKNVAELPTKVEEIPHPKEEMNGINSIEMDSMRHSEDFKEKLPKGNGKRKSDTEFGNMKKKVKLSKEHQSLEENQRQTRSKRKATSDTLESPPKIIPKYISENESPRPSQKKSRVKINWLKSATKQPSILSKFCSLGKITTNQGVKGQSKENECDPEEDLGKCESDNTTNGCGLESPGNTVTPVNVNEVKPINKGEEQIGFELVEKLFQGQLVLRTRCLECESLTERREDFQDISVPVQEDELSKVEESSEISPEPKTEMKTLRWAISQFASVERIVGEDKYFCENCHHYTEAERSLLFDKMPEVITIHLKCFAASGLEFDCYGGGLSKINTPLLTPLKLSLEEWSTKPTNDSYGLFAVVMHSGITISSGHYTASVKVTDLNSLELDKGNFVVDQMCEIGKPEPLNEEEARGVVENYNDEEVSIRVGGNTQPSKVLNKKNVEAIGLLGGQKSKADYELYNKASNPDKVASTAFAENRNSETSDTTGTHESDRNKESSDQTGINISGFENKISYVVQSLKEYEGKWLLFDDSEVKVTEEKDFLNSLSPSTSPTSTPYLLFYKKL
DNA dC->dU-editing enzyme APOBEC-3G (Homo sapiens), sequence (Q9HC16 whole entry, looked up): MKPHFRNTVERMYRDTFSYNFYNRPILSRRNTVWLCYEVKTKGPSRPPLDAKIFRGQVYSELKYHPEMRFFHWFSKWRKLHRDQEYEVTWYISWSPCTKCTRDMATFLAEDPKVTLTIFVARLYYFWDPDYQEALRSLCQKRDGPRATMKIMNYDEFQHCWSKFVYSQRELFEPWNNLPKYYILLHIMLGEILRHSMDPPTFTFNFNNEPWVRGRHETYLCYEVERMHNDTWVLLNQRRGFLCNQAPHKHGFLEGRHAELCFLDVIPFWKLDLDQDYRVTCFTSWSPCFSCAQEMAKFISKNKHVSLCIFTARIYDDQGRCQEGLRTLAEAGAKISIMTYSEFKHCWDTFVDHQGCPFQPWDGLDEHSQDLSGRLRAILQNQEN

`N#CCCN`: the Potency result in assay [1], in assay [2], in [3], in assay [5], in assay [6] and in [7] was “inactive” in each case. Further, the result in [4] was inactive.

On to `CCCn1c(C)c(C(=O)c2ccc3ccccc3c2)c2ccccc21`, for which the call in assay [8] and in [4] was inactive. The Potency entry in assay [2], in [3] and in assay [7] was “inactive” throughout.

As for `ClC(Cl)(Cl)Cl`, the Potency result in assay [5] is “inactive”.

As for `COc1ccc2c(c1)/C(=C/c1cnc[nH]1)C(=O)N2`, the outcome in [8] was inactive. Besides, the Potency result in assay [1] and in assay [2] was “inactive” throughout. The Potency in [7] was 2.82 µM (active).

Turning to `C=CCN1CCc2cccc3c2[C@H]1Cc1ccc(O)c(O)c1-3`, the Potency result in assay [2] and in assay [5] was “inactive” each time. The molecule was called inactive in [4].

With `CC(=O)OCC1=C(C(=O)O)N2C(=O)[C@@H](NC(=O)CCC[C@@H](N)C(=O)O)[C@H]2SC1`, the Potency result in assay [1], in [2], in assay [3], in [5], in [6] and in assay [7] was “inactive” each time.

Turning to `COc1ccc2c(c1)c(CCN1CCOCC1)c(C)n2C(=O)c1cccc(Cl)c1Cl`, the Potency result in [1], in assay [2] and in [3] was “inactive” throughout. For the same molecule, the result in assay [4] was inactive.

For the molecule `N=C(N)c1ccc(CS(=O)(=O)F)cc1`, the Potency entry in [1], in [2], in assay [3], in assay [6] and in [7] was “inactive” throughout.

Take `N#C/C(=C/c1ccc(O)c(O)c1)C(N)=S`: the Potency result in [3] and in [7] was “inactive” each time. In addition, the call in assay [4] was inactive.

Consider `CCN1C[C@@]2(COC)C3[C@@H](OC)C4[C@@H]1C3([C@@H]1C[C@]3(O)[C@H](OC(=O)c5ccccc5)[C@@H]1[C@]4(OC(C)=O)[C@@H](O)[C@@H]3OC)[C@H](OC)C[C@H]2O`, for which the Potency entry in assay [1], in assay [2], in assay [3], in assay [5], in assay [6] and in assay [7] was “inactive” in each case. Moreover, the result in [4] was inactive.

For `C[N+]1(C)CCc2cc3c(cc2[C@H]1[C@@H]1OC(=O)c2c1ccc1c2OCO1)OCO3`, the Potency result in assay [1], in [2], in assay [3], in [5], in assay [6] and in assay [7] was “inactive” in each case. Moreover, the molecule was classed as inactive in assay [4].

Take `CCNC(=O)[C@H]1O[C@@H](n2cnc3c(N)ncnc32)[C@H](O)[C@@H]1O`: the Potency result in assay [2], in assay [3], in assay [5], in [6] and in assay [7] was “inactive” throughout. The outcome in assay [4] was inactive.

For `Cc1cc([C@@H]2CCCN2C)on1`, the Potency entry in assay [2], in [3], in [6] and in assay [7] was “inactive” throughout.

As for `O=[N+]([O-])/C=C/c1ccc2c(c1)OCO2`, the Potency result in assay [2], in assay [3] and in assay [5] was “inactive” in each case. For the same molecule, the Potency in assay [7] was 10 µM (active).

On to `CCCN1CCC[C@@H](c2cccc(O)c2)C1`, for which the Potency entry in assay [2], in [3], in assay [5], in assay [6] and in assay [7] was “inactive” in each case. Also, in [4], the outcome was inactive.

With `CC(=O)c1c(O)c(C)c(O)c(Cc2c(O)c3c(c(C(=O)/C=C/c4ccccc4)c2O)OC(C)(C)C=C3)c1O`, the call in assay [8], in [4] and in assay [9] was inactive. The Potency result in [2] and in [3] was “inactive” in each case. Further, in assay [5], the Potency is 79.4 µM (active) and 56.2 µM (active).

Turning to `CCCC[N+]1(C)C2CC(OC(=O)[C@H](CO)c3ccccc3)CC1C1OC12` (some centres undefined), the Potency entry in assay [1], in assay [2], in assay [3], in assay [6] and in assay [7] was “inactive” each time.

`CNc1ccc2oc(C[C@H]3O[C@@]4(CC[C@H]3C)O[C@H]([C@H](C)C(=O)c3ccc[nH]3)[C@H](C)C[C@H]4C)nc2c1C(=O)O`: the call in assay [8] was inactive. The Potency entry in [2], in assay [3] and in [5] was “inactive” in each case. The Potency in assay [7] was 3.16 µM (active).

Regarding `CCCN1CCc2cccc3c2[C@H]1Cc1ccc(O)c(O)c1-3`, the Potency entry in assay [2] and in assay [3] was “inactive” each time. In addition, the Potency in [6] is 35.5 µM (active).

Regarding `COc1ccc2c(c1OC)C(=O)OC2C1c2cc3c(cc2CCN1C)OCO3` (centres undefined), the molecule was classed as inactive in assay [8] and in assay [9].

Turning to `C[N+]1(C)C2CCC1CC(OC(=O)c1c[nH]c3ccccc13)C2` (centres undefined), the call in assay [8] and in [4] was inactive. Besides, the Potency result in assay [2], in assay [3], in assay [5], in assay [6] and in assay [7] was “inactive” throughout.

For `O=C1C=CC(=O)C=C1`, the Potency result in assay [10], in [6] and in assay [7] was “inactive” in each case. Also, the result in [4] was inactive.

The values are drawn from PubChem BioAssay (NCATS).
